Only some compounds are listed: those with a hit (about 19% of all), similar ones and a draw of the others.
HT1080 IDH1KD tx: HT-1080 IDH1 knockdown cell toxicity (counter line) | Potency, µM (series often up to 46.1 µM), for the others: at the top dose activity, negative = toxicity, usual class: cytotoxic | 360,000 compounds, 2% hits | AID 686971 | HT-1080 IDH1 knockdown viability, ATP luminescence, 48 h;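 note: potency is the fitted concentration of half-maximal effect; 0% = DMSO wells and -100% = cell-free medium wells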
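Knockdown cells (IDH1KD HT-1080) received compounds 2 h after plating at 750 cells/well and were kept 48 h at 37 °C in 5% FBS RPMI. A CellTiter-Glo luminescence read gave % activity for curve fitting.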
HT1080NT lethal: kills 2HG-producing HT-1080-NT fibrosarcoma cells | HT-1080-NT fibrosarcoma viability, CellTiter-Glo ATP luminescence, 48 h | Potency, µM (series often up to 46.1 µM), for the others: top-dose activity, negative = less viability, hits mostly cytotoxic | 360,000 compounds, 1.6% hits;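 note: NT is the 2HG producing partner of a matched IDH1 knockdown line; potency is the fitted concentration of half-maximal effect; 0% = DMSO-treated cells and -100% = media-only wells without cells; nearly all actives have a fitted effect of over 55% in size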
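Toxicity toward the 2HG-producing NT line was scored as %Activity, normalised to DMSO and no-cell wells, from CellTiter-Glo luminescence after 48 hours' treatment.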
IL-1B inflam inh: inflammasome signaling inhibition, IL-1 beta readout; THP-1 LPS/ATP IL-1B secretion, AlphaLISA, 16 h; hits give low values; activity change, % at 57.5 µM; 360,000 compounds, 4.7% hits; in the data active = activity change below about -50%; inconclusive = mostly about -30% to -49%
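Secreted IL-1B measured by AlphaLISA bead assay after 16 h compound exposure of THP-1 cells; compounds (final up to 57.5 uM) added 1 h before LPS (250 ng/mL) and ATP (1.25 mM) stimulation; lower signal means less secretion.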
DT40 TDP1 no CPT: qHTS for Inhibitors of human tyrosyl-DNA phosphodiesterase 1 (TDP1): qHTS in cells in absence of CPT; 420,000 compounds, 15% hits; AID 686978, 2013; DT40 Tdp1-/- hTDP1 cells, no CPT, ATP luminescence, 48 h; Potency, µM (highest dose often 46.2 µM), for the others: at the highest dose activity change, negative = growth inhibition, actives largely listed as inhibitors; note: potency is the fitted concentration of half-maximal effect; nearly all actives have a fitted effect of over 55% in size
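Growth of hTDP1-complemented DT40 Tdp1-knockout cells is measured by ATP luminescence after at least 48 hr compound exposure at 37 °C, with DMSO substituting for the 20 nM CPT used in the parallel screen.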
DT40 TDP1 CPT: DT40-hTDP1 cell growth loss with CPT; 420,000 compounds, 12% hits; Potency, µM (titrated, usually from 46.2 µM), without a hit: at the highest dose activity change, negative = growth inhibition, actives largely listed as inhibitors; chicken DT40 Tdp1-/-;hTDP1 cells + 20 nM CPT, ATP luminescence, 48 h; AID 686979; note: potency is the fitted concentration of half-maximal effect; nearly all actives have a fitted effect of over 55% in size
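Cell growth measured by CellTiter-Glo luminescence after a minimum 48 h, 37 C compound exposure with 20 nM CPT in Tdp1-knockout DT40 cells stably expressing hTDP1, seeded 400/well; qHTS titration format.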
Starred values were filed as active, the others as inactive; u = inconclusive; x = no result shown. Unless noted, calls come from the whole dose curve; as a rule, active = well fitted curve in the direction sought with a large enough effect; inconclusive = small, poorly fitted or top-dose-only effect, or another doubt; inactive = no such curve, though single readings can be large; an effect the other way counts as inactive or inconclusive. Unless noted, % is set by controls: 0 for no effect and ±100 for the full control effect.

SMILES | HT1080 IDH1KD tx | HT1080NT lethal | IL-1B inflam inh | DT40 TDP1 no CPT | DT40 TDP1 CPT
Nc1ccc(C#Cc2ccc3sc4ccccc4c(=O)c3c2)cc1 | u | -7.4% | 16.1 | -29.2% | -6.4%
COc1ccc(N2CC(NC(=O)NCCC(C)C)CC2=O)cc1 (stereo not given) | -4.3% | -0.9% | -64.5* | -20.7% | u
CCCN(Cc1ccccc1)C(=S)Nc1ccc(F)cc1 | 0.8% | 15.3% | -9.7 | -10.5% | 13.3%
C=C1CCN([C@@H](CC(C)C)C(=O)NCc2cc(OC)c(OC)c(OC)c2)S(=O)(=O)c2ccccc21 | -0.8% | 0.0% | 11.9 | u | u
COc1ccc(C2Nc3ccccc3C(=O)N2Cc2ccco2)cc1COc1ccc([N+](=O)[O-])cc1 (stereo not given) | 8.1% | 6.8% | u | 23.1µM* | u
COc1cccc(NS(=O)(=O)c2ccc(-c3cc(C)no3)s2)c1 | x | x | x | 23.1µM* | u
N#Cc1cccnc1N1CCN(C(C(=O)NC2CCCC2)c2ccco2)CC1 (stereo not given) | 12.9% | 19.9% | -10.1 | u | -6.1%
O=C(NCc1nc2ccccc2[nH]1)C1=C[C@H](c2csc3ccccc23)C[C@H](OCc2ccc(CO)cc2)O1 | -19.2% | -4.5% | -28.7 | 14.6µM* | u
CSc1ncc(C(=O)N2CCN(c3ccc(F)cc3)CC2)c(C)n1 | x | x | x | -25.5% | -28.4%
Cc1ccc(NC(=O)CCn2c(=O)[nH]c3ccsc3c2=O)cc1C | 0.0% | 5.9% | -12.8 | u | 8.1%
c1cnc(Oc2ccc(-c3nnco3)cc2)cn1 | -2.1% | -3.9% | 2.9 | -1.9% | -20.4%
COc1cccc(/C=N/NC(=O)c2ccc(N3CCCC3=O)cc2)c1 | u | u | -28.7 | 23.1µM* | u
COc1cccc(CNC(=O)c2c(OC)cc(=O)n3c2CCN(C(=O)c2ccc(Cl)cc2)CC3)c1 | x | x | x | 4.6% | -0.9%
N#CCCN(C(=O)CSc1ncccn1)c1ccc2c(c1)OCCO2 | 2.4% | 17.7% | -14.8 | 5.1% | -15.1%
Cc1ccccc1NC(=O)CSc1nc2ccc(NC(=O)c3cccs3)cc2s1 | x | x | x | 20.6µM* | u
COc1cc(OC)c(C(=O)Nc2cc(S(=O)(=O)N3CCOCC3)ccc2N2CCN(C)CC2)cc1OC | -0.4% | -15.6% | u | 0.6% | 10.4%
CCCN(C)CCCOc1cc2nc(N3CCCN(C)CC3)nc(NC3CCN(C)CC3)c2cc1OC | x | x | x | 12.6µM* | 8.91µM*
Cc1ccc(O)c(NC(=S)NC(=O)Cc2ccc(Cl)cc2)c1 | u | u | 85.9 | u | u
COc1ccc(OC)c(/C=N/NC(=S)NCCc2ccccc2)c1 | -16.2% | 0.7% | 17.2 | u | u
O=C(Nc1ccc(Cl)c(S(=O)(=O)N2CCCCC2)c1)c1ccncc1 | -13.2% | u | -5.0 | 13µM* | 14.6µM*
Cc1cccc(N(C)C(=O)CCS(=O)(=O)c2cc3c(cc2Cl)NC(=O)CO3)c1 | 0.2% | -7.2% | -15.9 | -10.9% | -5.4%
CCCc1c(C(=O)Nc2ccc(OC)cc2)cnn1-c1ccccc1 | -0.7% | -7.1% | -5.9 | u | -18.5%
CCc1nc2ccc(C(=O)NCc3ccc(OC)cc3)cn2c1N(CCC(C)C)CCN(C)C | u | u | -14.7 | 16.4µM* | u
Clc1cccc(Nc2ncnc3c2nc2n3CCCCC2)c1 | x | x | x | 9.2µM* | 8.2µM*
CC1=CC(C)(C)[N+](C)(C)c2ccc(C)cc21 | -7.1% | -11.0% | 40.9 | 18.4µM* | u
COc1ccc(CCNC(=O)c2nn(-c3ccc(C)cc3)c(=O)c3c2c2ccccc2n3C)cc1OC | x | x | x | 2.06µM* | u
COC(=O)[C@]1(Cc2ccccc2)N[C@H](CN(C)C(=O)C2CCCCC2)[C@@H]2C(=O)N(Cc3ccccc3)C(=O)[C@@H]21 | 1.2% | 1.0% | -5.8 | 16.4µM* | 20.6µM*
